We go through 8 compounds from PubChem BioAssay (NCI).

Some test systems named below: EKVX NSCLC; SN12C renal; UO-31 renal; TK-10 renal; ACHN renal; CAKI-1 renal; A498 renal; CCRF-CEM leukemia; MOLT-4 leukemia; SR leukemia; RPMI-8226 leukemia; OVCAR-8 ovarian; OVCAR-5 ovarian; OVCAR-4 ovarian; SK-OV-3 ovarian; IGROV1 ovarian; HS 578T breast; T-47D breast; NCI/ADR-RES ovarian; OVCAR-3 ovarian.
Common to all, as to experiment: NCI-60 one-dose screen, 48 h (100 = growth as untreated, 0 = no growth, -100 = all killed)
Conditions in all cases: 10 µM unless noted

The panel holds about 83,000 compounds, 20% with a hit somewhere; the sample as a whole holds those more often.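 Plates (96-well) were seeded with cells, treated with compound at one concentration, and incubated for 48 hours before percent growth was determined.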 A number with no mark means an inactive call. The source made the active and inactive calls. How the source made its calls: active means growth percent below 10; inactive means the rest.

Turning to `COc1ccc(N/N=C/c2c(-c3ccc(S(C)(=O)=O)cc3)nc3ccccn23)cc1`, the growth was 69.2% with EKVX NSCLC; 49.8% in the experiment with SN12C renal; 30.2% in the experiment on UO-31 renal; 57.3% with TK-10 renal; 32.2% with ACHN renal; 20.3% in the experiment on CAKI-1 renal. Moreover, the growth is 35.6% with A498 renal; 32% in the experiment with CCRF-CEM leukemia; 18.6% with MOLT-4 leukemia; 57.1% with SR leukemia; 32.2% in the experiment on RPMI-8226 leukemia; 49.1% in the experiment with OVCAR-8 ovarian. The growth was 67.4% in the experiment with OVCAR-5 ovarian; 42.1% in the experiment on OVCAR-4 ovarian; 62.2% with SK-OV-3 ovarian; 51.9% in the experiment on IGROV1 ovarian; 62.4% in the experiment on HS 578T breast; 26.2% in the experiment on T-47D breast.
Regarding `CS(=O)(=O)c1ccc(-c2nc3ccccn3c2C=Nc2ccc(Cl)cc2)cc1`, the growth with EKVX NSCLC was 100%; in the experiment on SN12C renal, 81.6%; in the experiment with UO-31 renal, 61.4%; in the experiment with TK-10 renal, 110%; in the experiment on ACHN renal it was 49.4%; with CAKI-1 renal, 42.9%. In addition, the growth is 79.1% in the experiment with A498 renal; 61.8% in the experiment with CCRF-CEM leukemia; 64.9% in the experiment with MOLT-4 leukemia; 96.8% in the experiment on SR leukemia; 77.1% with RPMI-8226 leukemia; 86.3% with OVCAR-8 ovarian. Further, the growth with OVCAR-5 ovarian is 83.6%; in the experiment on OVCAR-4 ovarian it was 88.2%; in the experiment on SK-OV-3 ovarian it was 96.9%; in the experiment with IGROV1 ovarian it was 78.4%; in the experiment with HS 578T breast it was 104%; with NCI/ADR-RES ovarian, 62.3%. Further, the growth with T-47D breast is 65.4%.
Consider `CN1C(=O)N(c2ccccc2)C2N=C(N/N=C/c3ccccc3)SC21` (configuration not stated), for which the growth in the experiment with EKVX NSCLC was 53.4%; in the experiment on SN12C renal, 38.5%; with UO-31 renal it was 47.4%; in the experiment on TK-10 renal it was 61.7%; with ACHN renal it was 49.1%; in the experiment on CAKI-1 renal it was 41.9%. In addition, the growth in the experiment on A498 renal was -18.8% (active); with CCRF-CEM leukemia it was 17.1%; with MOLT-4 leukemia it was 25.5%; with SR leukemia it was 13.6%; in the experiment on RPMI-8226 leukemia, 22.5%; in the experiment with OVCAR-8 ovarian, 25.7%. In addition, the growth is 35.1% in the experiment on OVCAR-5 ovarian; 68.3% in the experiment with OVCAR-4 ovarian; 37.1% with SK-OV-3 ovarian; 38.2% with IGROV1 ovarian; 2.36% (active) in the experiment with HS 578T breast; 32.6% in the experiment with T-47D breast.
On to `COc1ccc(/C=N/Nc2ccnc3cc(Cl)ccc23)cc1Cl`, for which the growth was 12.2% in the experiment with EKVX NSCLC; -70.8% (active) in the experiment with SN12C renal; -90% (active) in the experiment on UO-31 renal; -81.6% (active) with TK-10 renal; -99.8% (active) in the experiment with ACHN renal; -83.5% (active) with CAKI-1 renal. Further, the growth in the experiment on A498 renal was 36.7%; in the experiment with CCRF-CEM leukemia it was -19.8% (active); in the experiment on MOLT-4 leukemia it was -25.3% (active); with SR leukemia it was -9.69% (active); in the experiment with RPMI-8226 leukemia, -37.8% (active); in the experiment with OVCAR-8 ovarian, -57.6% (active). The growth in the experiment with OVCAR-5 ovarian was -71.9% (active); in the experiment with OVCAR-4 ovarian it was -60.7% (active); in the experiment with IGROV1 ovarian it was -59.5% (active); with OVCAR-3 ovarian, -92.2% (active); with HS 578T breast, -53.5% (active); with NCI/ADR-RES ovarian it was 0.936% (active). In addition, the growth in the experiment on T-47D breast is -62% (active).
On to `O=C1[C@H]2Cc3c([nH]c4ccccc34)[C@@H](c3ccc(Br)cc3)N2C(=O)CN1C1CCN(Cc2ccccc2)CC1`, for which the growth with EKVX NSCLC is 35.5%; with SN12C renal it was 12.9%; with UO-31 renal, 38.5%; in the experiment with TK-10 renal it was 64.3%; with ACHN renal it was 30.6%; in the experiment on CAKI-1 renal it was 44.9%. For the same compound, the growth in the experiment on A498 renal is 61%; with CCRF-CEM leukemia, 15.5%; in the experiment on MOLT-4 leukemia, 12.7%; in the experiment on SR leukemia, -10.6% (active); in the experiment with RPMI-8226 leukemia, 3.9% (active); in the experiment on OVCAR-8 ovarian, 41.6%. In addition, the growth in the experiment on OVCAR-5 ovarian is 65%; in the experiment on OVCAR-4 ovarian, 48.3%; in the experiment on IGROV1 ovarian, 18.7%; with OVCAR-3 ovarian, 68.1%; in the experiment with HS 578T breast, 36.7%; with T-47D breast, 19.3%.
In the case of `CC(C)(C)Nc1nc2c(OCCc3ccccc3)cccn2c1-c1ccc(Cl)cc1`, the growth was 5.46% (active) in the experiment on EKVX NSCLC; 10.3% in the experiment with SN12C renal; 0.0667% (active) in the experiment with UO-31 renal; 20.8% in the experiment on TK-10 renal; 8.77% (active) with ACHN renal; 29.3% in the experiment on CAKI-1 renal. Moreover, the growth in the experiment with A498 renal is 56%; in the experiment on CCRF-CEM leukemia, 6.47% (active); with MOLT-4 leukemia, 4.83% (active); with SR leukemia it was 1.41% (active); with RPMI-8226 leukemia it was -16.1% (active); with OVCAR-8 ovarian, 26.3%. Moreover, the growth is 29.4% in the experiment with OVCAR-5 ovarian; 18.2% with OVCAR-4 ovarian; 42.2% in the experiment on SK-OV-3 ovarian; 23.8% with IGROV1 ovarian; 70.3% in the experiment on HS 578T breast; 4.99% (active) in the experiment with NCI/ADR-RES ovarian. The growth in the experiment on T-47D breast is 8.79% (active).
Regarding `CC(O)C(NC(=O)C1CCCN1C(=O)CNC(=O)C1CC(=O)NCC(=O)NC(Cc2c[nH]c3ccccc23)C(=O)NC(Cc2ccc(O)cc2)C(=O)NCC(=O)NC(CO)C(=O)NC(CCC(N)=O)C(=O)NC(Cc2c[nH]c3ccccc23)C(=O)N1)C(=O)NCC(=O)NC(CCC(N)=O)C(=O)NC(CCCNC(=N)N)C(=O)NC(CC(=O)O)C(=O)O` (configuration not stated), the growth in the experiment on EKVX NSCLC is 100%; with SN12C renal, 101%; with UO-31 renal, 83.3%; in the experiment with TK-10 renal, 116%; in the experiment with ACHN renal it was 96.2%; in the experiment on CAKI-1 renal, 91.5%. For the same compound, the growth was 94.7% with CCRF-CEM leukemia; 104% with MOLT-4 leukemia; 94.5% in the experiment with SR leukemia; 83.5% in the experiment on RPMI-8226 leukemia; 101% in the experiment on OVCAR-8 ovarian; 110% in the experiment with OVCAR-5 ovarian. The growth with OVCAR-4 ovarian is 99.8%; in the experiment with SK-OV-3 ovarian, 106%; in the experiment on IGROV1 ovarian, 105%; with OVCAR-3 ovarian, 102%; in the experiment on HS 578T breast, 102%; in the experiment on NCI/ADR-RES ovarian, 104%. Besides, the growth in the experiment on T-47D breast is 106%.
On to `Cc1cc(C(=O)Nc2sc3c(c2C(N)=O)CCC(=O)C3)ccc1OCCN1CCCCC1`, for which the growth was 107% with EKVX NSCLC; 92.5% in the experiment with SN12C renal; 94.8% with UO-31 renal; 148% with TK-10 renal; 91.1% with ACHN renal; 98.3% in the experiment on CAKI-1 renal. For the same compound, the growth in the experiment with A498 renal is 120%; in the experiment on CCRF-CEM leukemia it was 77.1%; in the experiment with MOLT-4 leukemia, 51.9%; in the experiment on SR leukemia, 81.6%; in the experiment on RPMI-8226 leukemia, 85.7%; with OVCAR-8 ovarian it was 101%. In addition, the growth with OVCAR-5 ovarian was 119%; in the experiment on OVCAR-4 ovarian, 108%; with IGROV1 ovarian, 91%; in the experiment with HS 578T breast, 102%; with T-47D breast it was 89.4%.
